Source: PubChem BioAssay (Tox21)
Results filed as inconclusive are left out. Where a call stands in place of a potency, no number is given. Active and inactive are the calls of the source. Calls come from the whole dose curve.

experiment: qHTS assay to identify small molecule antagonists of the sonic hedgehog signaling (Shh) pathway (AID 1259369); details: NIH/3T3 Gli1-Luc reporter, Shh antagonist, luminescence 24 h; series mostly up to 92.4 µM; note: nearly all actives have a fitted effect of over 45% in size
Text: U.S. Tox21 Program National Center for Advancing Translational Sciences [NCATS] NIH Chemical Genomics Center [NCGC] U.S. Environmental Protection Agency [EPA] National Institutes of Environmental Health Sciences [NIEHS] National Toxicology Program [NTP] U.S. Food and Drug Administration [FDA] Tox21 Assay Overview: The sonic hedgehog (Shh) pathway is essential for normal embryonic development. Dysregulation of the Shh pathway can cause severe developmental defects in organs. Therefore chemicals that interfere with the pathway are potential developmental toxicants. A cell line designated 3T3Gli1-Luc (DMB/OARSA/CFSAN/FDA, Laurel, MD), a NIH/3T3 derived clone containing stably integrated Gli1-Luc reporter is used to detect chemical interference of the Shh pathway, by changes in the expression of the firefly Luc gene under the control of the Gli1 transcriptional response element. This cell line was used to screen Tox21 libraries for identifying and prioritizing the potential developmental toxicants that interfere Shh pathway. Conditioned medium-stimulated mode was used to screen for chemicals inhibiting Shh signaling.
Tox21 Assay Protocol Summary: 3T3 Gli1-Luc cells were dispensed at 2,000 per well in 5uL of culture medium into white solid bottom 1536-well plates (Greiner Bio-One, Monroe, NC) using a Multidrop Combi (Thermo Scientific, Waltham, MA) dispenser. The assay plates were incubated at 37 C and 5% CO2 for 4hr, and then 23nL of compounds dissolved in DMSO and positive control were transferred using a Pintool station (Wako, San Diego, CA). The compound transfer was followed by the addition of 1ul conditioned medium or assay buffer using two separate tips of Flying Reagent Dispenser (FRD, Aurora Discovery, San Diego, CA). The assay plates were incubated at 37C and 5% CO2 for 24hr. For luciferase read, 4uL of Amplite Luciferase reporter gene assay reagent (AAT Bioquest, Inc. Sunnyvale, CA) was added to each well of the assay plates using FRD and incubated at room temperature for 30min. The luminescence signal was measured using a ViewLux plate reader (Perkin Elmer, Shelton, CT).

SMILES | Potency | activity change, negative = inhibition
O=C1OCCO1 | inactive | 
O=C(Cn1ccnc1[N+](=O)[O-])NCc1ccccc1 | inactive | 
CCCCOCC(C)O (stereo not given) | inactive | 
CN(C)CCCCl | inactive | 
CCCC(CC)c1ccccc1 (stereo not given) | inactive | 
CC(N)CCCC(C)(C)O (stereo not given) | inactive | 
CC(O)COC(C)(C)C (stereo not given) | inactive | 
CCOc1ccccc1OCC1CNCCO1 (stereo not given) | inactive | 
CC(C)CO | inactive | 
C/C=C(\C)C(=O)OCCc1ccccc1 | inactive | 
C/C(CC(C)C)=N\O | inactive | 
C=CCSSCCC | inactive | 
CC(C)Cn1cnc2c1c(=O)n(C)c(=O)n2C | inactive | 
O=C1c2ccccc2C(=O)c2cc(Cl)ccc21 |  | 20.2% [at 8.39 µM] (inactive)
OC1(c2ccc(Cl)cc2)CCNCC1 | inactive | 
CC(C)CCOC(=O)c1ccccc1 | inactive | 
O=C1NC(c2ccccc2)(c2ccccc2)C(=O)N1COP(=O)(O)O | inactive | 
O=C[O][Al]([O]C=O)[O]C=O | inactive | 
C=CCCCCCCCCC(=O)OCCCC | inactive | 
CC(CO)(CO)CO | inactive | 

SMILES | Potency | activity change, negative = inhibition
CCCSSCCC | inactive | 
CC(=O)OC1CCCCC1C(C)(C)C (stereo not given) | inactive | 
CN(C)CCOC(=O)C(c1ccccc1)C1(O)CCCC1 (stereo not given) | inactive | 
CO/N=C(/C(=O)N[C@@H]1C(=O)N2C(C(=O)[O-])=C(C[n+]3ccn4ncccc43)CS[C@H]12)c1nsc(N)n1 | inactive | 
CC(=O)CCc1ccc(OC(C)=O)cc1 | inactive | 
[O]=[Mo](=[O])=[O] |  | -0.431% [at 19 µM] (inactive)
C=CC(=O)CCCCC | inactive | 
COC(=O)c1cccc(Cl)c1 | inactive | 
N#CCC(=O)NN | inactive | 
CCCCCCCCCOC(=O)CCCCC(=O)OCCCCCCC | inactive | 
CC(=O)OCC(=O)Nc1cc(C#N)cc(NC(=O)COC(C)=O)c1Cl | inactive | 
c1ccc2c(CC3=NCCN3)cccc2c1 | inactive | 
Cc1ncc([N+](=O)[O-])n1CC(C)O (stereo not given) | inactive | 
CC(C)OC(=O)OCOP(=O)(CO[C@H](C)Cn1cnc2c(N)ncnc21)OCOC(=O)OC(C)C | inactive | 
Cn1nnc2c(C(N)=O)ncn2c1=O | inactive | 
CC1(C)O[C@H]2CC(=O)OC[C@]23[C@H]2CC[C@@]4(C)[C@H](c5ccoc5)OC(=O)[C@H]5O[C@]54[C@]2(C)C(=O)C[C@@H]13 | inactive | 
CC(=O)C(C)O (stereo not given) | inactive | 
COC(=O)c1ccccc1C(=O)O | inactive | 
CCCCOC(=O)C(C)O (stereo not given) | inactive | 
CC1=C(C(=O)O)N2C(=O)[C@@H](NC(=O)[C@H](N)c3ccccc3)[C@H]2SC1 | inactive | 
